Consider 32 compounds from PubChem BioAssay.

For part of these data: Entries with a potency or affinity are not part of this list. Inconclusive results are not listed. This is one part of the list. Calls of active or inactive are those of the source. Unless noted, no rule for the calls is given here.

Assay [1] can be described thus: general cell-killing toxicity readout – plate reader, dry powder samples, cytotoxicity control for PAX8 inhibitor project, dose response (AID 743021).
Assay [2] in a line: IGROV1 cell killing – plate reader, dry powder samples, PAX8 inhibitor project, dose response (AID 743043).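 Also: more negative means fewer viable cells or more cytotoxicity.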
The nature of assay [3]: OVCAR-3 cell viability loss – plate reader, dry powder samples, PAX8 inhibitor project, dose response (AID 743044). The conditions noted are these: max activity: at 35 µM, stronger effect = lower value unless noted.
Assay [4] in a line: toxicity toward immortalized ovarian surface epithelium – cell-based, plate reader, dry powder samples, cytotoxicity control for PAX8 inhibitor project, dose response (AID 743045).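 Also: 0% = neutral control median and -100% = positive control median; more negative values mean more cell killing.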
Assay [5] can be described thus: A2780 cell killing – plate reader, dry powder samples, cytotoxicity control, dose response (AID 743046).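 Also: 0% = neutral control wells and -100% = cytotoxic reference compound.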
Assay [6] in a line: Ring1 de-repression measured by qPCR – cell-based, mouse ESC, RT-qPCR, cherry-pick, esBAF inhibitor project, confirmation (AID 743176;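 active = Ring1 gene expression raised more than 2-fold over untreated cells in both replicates at either tested dose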;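 also: Ring1 transcript normalised to actin housekeeping signal by TaqMan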). To be noted: mouse ESC E14, Ring1 mRNA RT-qPCR fold change, stronger effect = higher value. On the technique in general: In qPCR the cycle at which signal appears reflects the starting amount.
Assay [7] can be described thus: Fgf4 repression measured by qPCR – cell-based, mouse ESC, RT-qPCR, cherry-pick, esBAF inhibitor project, confirmation (AID 743177;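 active = Fgf4 expression under 0.8 fold of control in both repeat measurements at one or both tested doses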;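 also: Fgf4 transcript normalised to actin in duplex TaqMan qPCR; cells exposed to compound for 24 h before lysis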). To be noted: mouse ESC E14, Fgf4 mRNA qPCR fold change, stronger effect = lower value.
The nature of assay [8]: Bmi1 mRNA increase in mouse ESCs – cell-based, RT-qPCR, mouse ESC, single point, cherry-pick, confirmation (AID 743180;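 active = Bmi1 expression fold change above 6 at either tested concentration, seen in replicate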;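 also: higher fold means more Bmi1 de-repression and stronger esBAF inhibition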). The conditions noted are these: mouse ESC E14, Bmi1 mRNA qPCR fold, stronger effect = higher value.
Assay [9] in a line: viability loss in A549 cells – cell-based, plate reader, single point, cherry-pick, cytotoxicity control (AID 743188). The conditions noted are these: at 25 µM.
The nature of assay [10]: viability loss in HepG2 cells – cell-based, plate reader, single point, cherry-pick, cytotoxicity control (AID 743189; in the data active = activity change below about -50%). To be noted: at 25 µM, stronger effect = lower value.
Assay [11] in a line: viability loss in HEK293 cells – cell-based, plate reader, single point, cherry-pick, cytotoxicity control (AID 743190; in the data active = activity change below about -38%, passing the limit was not always enough). To be noted: at 25 µM.
The nature of assay [12]: A549 cell cytotoxicity, dose response, cytotoxicity control, plate reader, cherry-pick, antagonist series (AID 743412).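 Also: 0% = neutral control wells and -100% = positive control wells.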
Assay [13] is described as follows: OVCAR8 cell viability loss – plate reader, dry powder samples, PAX8 project, dose response (AID 743197).
A short description of assay [14]: toxicity toward HepG2 liver cells – cell-based, plate reader, cherry-pick, antagonist series, cytotoxicity control, dose response (AID 743416).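 Also: 0% = neutral control wells and -100% = positive control wells.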

Take `COc1cccc(C#Cc2ccc([C@@H]3[C@@H](C#N)N(C(=O)C4CCCCC4)[C@@H]3CO)cc2)c1`: the call in assay [1], in [2], in assay [3], in [4] and in assay [5] was inactive.

In the case of `CC(=O)NC(c1ccc(Cl)cc1)c1ccc2cccnc2c1O` (stereo not drawn), the compound was called inactive in assay [1].

As to `N#C[C@@H]1[C@@H](c2ccc(C#Cc3ccccc3F)cc2)[C@@H](CO)N1C(=O)C1CCCC1`, in [5], the compound was called inactive.

For `Cn1c(CCN2CCCC2)nc2cc(NS(=O)(=O)c3ccc(Cl)cc3)ccc21`, the outcome in [1], in assay [4] and in [5] was inactive.

Turning to `Cc1ccc(-c2nc(COC(=O)c3c(C)noc3C)cs2)cc1`, the fold change in assay [6] (Ring1 fold increase, at 7 µM) was 1.44; in [6] (at 33 µM), 1.18 (inactive); in [8] (Bmi1 de-repression, at 7 µM) it was 1.56; in assay [8] (at 33 µM), 1.73 (inactive). Further, the Fgf4 expression fold change in assay [7] (Fgf4 expression, at 7 µM) is 1.15; in [7] (at 33 µM), 1.07 (inactive). In assay [9], the cell viability change % (negative = cytotoxic) is -1.11% (inactive). Also, the activity change, negative = inhibition in assay [10] was -41.9% (inactive); in [11] it was -15.3% (inactive).

In the case of `CCCC1=Nc2cc(C(=O)NCCCOCC)ccc2Sc2ccccc21`, the compound was classed as inactive in assay [1].

Turning to `O=C(Nc1cccnc1Cl)c1cc(-c2ccccc2O)on1`, the fold change is 1.22 in assay [6] (Ring1 fold increase, at 7 µM); 1 (inactive) in assay [6] (at 33 µM); 1.07 in [8] (Bmi1 de-repression, at 7 µM); 1.14 (inactive) in [8] (at 33 µM). Besides, the Fgf4 expression fold change in assay [7] (Fgf4 expression, at 7 µM) was 1.2; in [7] (at 33 µM), 1.05 (inactive). In [9], the cell viability change % (negative = cytotoxic) is -9.75% (inactive). Further, the activity change, negative = inhibition in assay [10] is -4.96% (inactive); in [11] it was -13.7% (inactive).

`C=C(C(=O)c1ccccc1)C(C(=C)C(=O)c1ccccc1)c1ccc(OC)cc1`: the compound was classed as inactive in [1].

For `N#C[C@@H]1[C@@H](c2ccc(C3=CCCCC3)cc2)[C@@H](CO)N1C(=O)NC1CCCCC1`, the compound was called inactive in assay [1], in [2], in [3], in assay [4] and in assay [5].

`O=C(CCCN1C(=O)/C(=C\c2cccc(Br)c2)SC1=S)Nc1ccccn1`: the compound was called inactive in assay [1] and in assay [5].

As for `Brc1ccc(-n2cc(-c3ccccc3)c3c(NN4CCOCC4)ncnc32)cc1`, the call in [1] was inactive.

Turning to `CSC(=Nc1ccccc1)N=C(SCc1ccccc1)N(C)C`, the compound was called inactive in assay [1].

With `COCC(=O)N1[C@H](CO)[C@H](c2ccc(-c3cccnc3)cc2)[C@@H]1C#N`, the outcome in [1], in assay [2], in [3], in assay [4] and in [5] was inactive.

For `COc1cccc(C#Cc2ccc([C@@H]3[C@@H](C#N)N(C(=O)C4CCCC4)[C@@H]3CO)cc2)c1`, the compound was called inactive in [1], in assay [2], in [3], in assay [4] and in [5].

As for `CC(C)CCCCCCCCCCCCC(=O)NCC(=O)NC1C(C)OC(Nc2ncnc3nc[nH]c23)C(O)C1O` (stereo not drawn), in assay [1], the outcome was inactive.

Turning to `O=C(CCCN1C(=O)/C(=C\c2ccccc2OC(F)F)SC1=S)Nc1cccnc1`, the result in [1] and in [5] was inactive.

For `N#C[C@H]1N[C@H](CO)[C@@H]1c1ccc(C#Cc2ccccc2F)cc1`, the outcome in assay [1], in assay [4] and in [5] was inactive.

With `Oc1cccc2cc(Nc3ccccc3)cnc12`, in assay [1], the compound was called inactive.

Turning to `CC(Cc1cccs1)NC(=O)c1cccc(Cl)c1` (stereo not drawn), the fold change was 1.11 in assay [6] (Ring1 fold increase, at 7 µM); 1.07 (inactive) in [6] (at 33 µM); 1.36 in assay [8] (Bmi1 de-repression, at 7 µM); 1.53 (inactive) in [8] (at 33 µM). The Fgf4 expression fold change was 1.02 in [7] (Fgf4 expression, at 7 µM) and 1.08 (inactive) in assay [7] (at 33 µM). In addition, in assay [9], the cell viability change % (negative = cytotoxic) is -16% (inactive). The activity change, negative = inhibition in [10] is -51.2% (active); in [11] it was -22.2% (inactive).

As to `CCOC(=O)c1c(-c2ccc(F)cc2)csc1NC(=O)CN1C(=O)NC2(CCCCC2C)C1=O` (stereo not drawn), the result in assay [1] was inactive.

Turning to `CC(C)c1cc(C(=O)OCC(=O)N2CCN(C(=O)c3ccco3)CC2)c(O)c(C(C)C)c1`, the compound was called inactive in [1], in assay [2], in [4] and in [5].

Take `COC(=O)[C@@]1(CCS(=O)(=O)c2ccccc2)N=C(c2ccc(OCCCO)cc2)O[C@H]1c1ccccc1`: the call in [1], in assay [2], in [4] and in assay [5] was inactive.

Turning to `COc1cc2nc(C3CCC3)nc(N3CCN(c4ccccc4OC)CC3)c2cc1OC`, the result in assay [1] was inactive.

For `CN(C(=O)OC(C)(C)C)c1ccc(-c2nc3ccccc3s2)cc1`, the result in assay [1] and in [12] was inactive.

For the compound `COC(=O)/C(=C1\Oc2ccc(C(C)(C)C)cc2S1)C(F)(F)F`, the fold change in assay [6] (Ring1 fold increase, at 7 µM) was 1.4; in assay [6] (at 33 µM) it was 1.09 (inactive); in assay [8] (Bmi1 de-repression, at 7 µM), 1.51; in assay [8] (at 33 µM), 1.42 (inactive). In addition, the Fgf4 expression fold change in assay [7] (Fgf4 expression, at 7 µM) was 1.06; in [7] (at 33 µM) it was 0.881 (inactive). The cell viability change % (negative = cytotoxic) in assay [9] was -9.79% (inactive). The figures for the activity change, negative = inhibition in assay [10] and in assay [11] were -31.4% (inactive) and 0.258% (inactive), respectively.

`C[C@@H]1CN([C@@H](C)CO)S(=O)(=O)c2ccc(C#CC3CCCC3)cc2O[C@H]1CN(C)Cc1cccnc1`: the compound was called inactive in [2], in [4] and in assay [13].

With `C=C1C(=O)C2=CC1CCC(=O)C1(C)CCC(OC(C)=O)C(C)(C)C1CC2O` (stereo not drawn), the outcome in [1] was inactive.

`O=C(O)c1cccc(COc2ccc3c(c2)CCC3)c1`: the compound was called inactive in [1] and in [14].

With `N#C[C@H]1[C@@H](c2ccc(C3=CCCC3)cc2)[C@@H](CO)N1C(=O)NC1CCCCC1`, the call in assay [1], in [2], in [3] and in [5] was inactive.

For the compound `N#C[C@H]1[C@@H](c2ccc(C#Cc3cccc(F)c3)cc2)[C@@H](CO)N1C(=O)C1CCCC1`, the compound was called inactive in [3] and in assay [4].

With `CN1c2ccccc2N(C)C1(C)c1ccccc1`, the compound was classed as inactive in assay [1].

For the compound `C/C(=C\C(=O)c1cccnc1)Nc1ccc(C)c(C)c1`, the fold change in [6] (Ring1 fold increase, at 7 µM) was 1.22; in assay [6] (at 33 µM) it was 1.07 (inactive); in assay [8] (Bmi1 de-repression, at 7 µM) it was 1.46; in assay [8] (at 33 µM) it was 1.59 (inactive). The Fgf4 expression fold change is 1.06 in assay [7] (Fgf4 expression, at 7 µM) and 0.903 (inactive) in assay [7] (at 33 µM). For the same compound, the cell viability change % (negative = cytotoxic) in assay [9] is -3.61% (inactive). Further, the results for the activity change, negative = inhibition in assay [10] and in assay [11] were 12.6% (inactive) and -0.923% (inactive), respectively.
